Records with an inconclusive call do not appear. The source made the active and inactive calls. The call rests on the fitted dose curve; in most records, active means well fitted inhibition curve with a large enough effect; inconclusive means small, poorly fitted or top-dose-only effect, or effect the other way; inactive means no such curve, though single readings can be large or run the other way.
On the % scale 0 is the no-effect control and ±100 the full control effect; potency means the concentration at half of the fitted maximal effect.

This test is described as follows: Concentration response confirmation VP16 counterscreen for inhibitors of ROR gamma transcriptional activity. Further: nearly all actives have a fitted effect of over 70% in size. The conditions noted are these: Drosophila S2 Gal4-VP16 UAS-luciferase, luminescence, 20 h; series mostly up to 46.1 µM; activity change, negative = inhibition: at the top concentration. From the text: NIH Molecular Libraries Probe Production Network [MLPCN] NIH Chemical Genomics Center [NCGC] MLPCN Grant: R03 DA026211-01 Assay Provider: Dan Littman, New York University Assay Overview: The retinoic acid-related orphan receptor (ROR) gamma is a transcription factor that has a central role in the differentiation of Th17 cells, a subset of T helper cells that secrete the inflammatory cytokines IL-17, IL-17F, and IL-22. Th17 cells have been implicated in graft versus host disease, autoimmune disease and asthma. ROR gamma is induced in naive T helper cells in the presence of TGF-beta combined with IL-6, IL-21, or IL-23, and thereafter directs the expression of the Th17 lineage cytokines. To identify nonspecific inhibitors, a Drosophila Schneider cell line was stably transfected with two vectors: a gene expressing a fusion of the Gal4 DNA binding domain and the transactivation domain of the viral transcription factor VP16, under the control of the metallothionine promoter and a Photinus luciferase reporter regulated by the Gal4 binding site enhancer, UAS. […] Small molecule inhibitors that inhibit components common to the RORgt and VP16 assays, such as the Gal4 DNA binding domain or the UAS luciferase reporter, will be active in both assays and thus scored as nonspecific.
Assay Protocol Summary: For screening, 600 cells in 4 uL/well were dispensed into white solid 1536-well plates (Grenier) using a solenoid-based dispenser. Following transfer of 23 nL compound or DMSO vehicle by a pin tool, the plates were incubated 1 hr at ambient temperature, and 1 uL/well copper sulfate (700 uM final concentration) was added. The plates were centrifuged 15 s at 1000 RPM and incubated 20 hr at ambient temperature. After addition of 1.5 uL Photinus luciferase detection reagent, the plates were incubated 10 min at ambient temperature and then read by an ViewLux (Perkin Elmer) to detect luminescence.
Take `CCCNS(=O)(=O)c1ccc(OCC(=O)N2CCN(Cc3ccc4c(c3)OCO4)CC2)cc1`: the Potency is 25 µM (active).

Consider `OC(COCc1ccc(Cl)cc1)CN1CC=C(c2ccccc2)CC1` (stereo not drawn), for which the “activity change, negative = inhibition” value was -5.07% (inactive).

`O=C(c1ccco1)c1cn(Cc2ccccc2Cl)c2ccccc12`: the “activity change, negative = inhibition” value is -11.3% (inactive).

For `Cc1cc(S(=O)(=O)NC(C)C)ccc1OCC(=O)N1CCN(Cc2ccc3c(c2)OCO3)CC1`, the Potency was 11.2 µM (active).

With `O=C(Nc1ncc(Cc2ccccc2)s1)C1=NCCN1`, the Potency was 19.9 µM (active).

In the case of `CCCCNS(=O)(=O)c1ccc(OCC(=O)N2CCN(Cc3ccc4c(c3)OCO4)CC2)cc1`, the Potency is 22.3 µM (active).

Turning to `Cn1ncnc2c(=O)n(C)c(=O)nc1-2`, the Potency is 0.445 µM (active).

Turning to `COc1cc(C(=O)N/N=C/C23CC[C@@H](O)CC2(O)CC[C@@H]2[C@@H]3CCC3(C)C(C4=CC(=O)OC4)CCC23O)ccc1O` (stereo partly drawn), the “activity change, negative = inhibition” value is 1.36% (inactive).

The values above are taken from PubChem BioAssay AID2763 (National Center for Advancing Translational Sciences (NCATS), 2010).
